Screens: PubChem, Johns Hopkins Ion Channel Center
KCNQ2 block = inhibitors of rat KCNQ2 potassium channel; O88943; CHO-K1 KCNQ2, FluxOR thallium flux, 20 min; stronger effect = lower value; B-score at 10 µM; hit rate 1.1% among 310,000; AID 2156;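 active = fluorescence ratio B-score at most minus 3 library SDs, with starting brightness B-score within 2 library SDs, cut at about -5.5 in these data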
KCNQ2 pot = potentiators of rat KCNQ2 potassium channel | O88943 | CHO-K1 KCNQ2, FluxOR thallium flux fluorescence; stronger effect = higher value | B-score at 10 µM | hit rate 0.54% among 310,000;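 active = fluorescence ratio B-score at least 3 SD of library B-scores, with initial fluorescence B-score within 3 of them, cut at about 5.3 in these data; same plate scores as AID 2156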;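 also: B-score of peak minus minimum over baseline fluorescence ratio after K+ and Tl+ stimulus; positive B-score means potentiation of KCNQ2 with more thallium influx and brighter signal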
Kir21 confirm = confirmation of mouse Kir2.1 potassium channel inhibitors. hit rate 41% among 2,300. Tl flux remaining, % of negative control (stronger effect = lower value), % at 10 µM. Kir2.1-expressing cells, FluxOR thallium flux fluorescence; stronger effect = lower value. shares compounds with KCNQ2 pot;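 active = Primary-screen hit whose thallium flux fell at least 3 control SD below untreated wells in both duplicates, with normal baseline fluorescence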;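 also: 0% = blank wells without stimulus and 100% = stimulated no-compound controls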
HEK293 Tl flux = alters thallium flux in parental HEK293 cells, Kir2.1 counter-screen; FluxOR signal as % of negative control (100 = no effect), % at 10 µM; FluxOR thallium flux fluorescence; 0% = unstimulated blank wells; hit rate 19% among 2,300; shares compounds with KCNQ2 pot;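 active = dye signal at least 3 control SD above or below untreated wells in both duplicates, raw fluorescence within 3, either direction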;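 also: percent is based on the flux ratio of peak minus minimum fluorescence over baseline F0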
CHO-K1 ctr = parental CHO-K1 activity in KCNQ2 potentiator counter-screen | parental CHO-K1 cells, FluxOR thallium flux fluorescence; zero = vehicle mean+3SD, 100% = vehicle-minus-blank window | hit rate 43% among 1,200 | shares compounds with KCNQ2 pot | AID 2282 | activity increase over 3SD of controls, % at 10 µM;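 active = signal rise of at least 3 SD above the untreated control mean, in both duplicate wells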;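 also: counter screen of KCNQ2 potentiator hits so any rise reflects channel-independent effects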
KCNQ1 pot spec = tests whether KCNQ2 potentiators also act on human KCNQ1 | shares compounds with KCNQ2 pot | CHO KCNQ1 stable, FluxOR thallium flux fluorescence; beyond 3SD, as % of vehicle-control signal | activation over 3SD threshold, % at 10 µM | hit rate 28% among 1,200 | AID 2283;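 active = fluorescence ratio rise of at least 3 SD of vehicle wells above their mean, in both replicate wells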;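 also: 0% = vehicle mean plus 3 SD and 100% = vehicle minus unstimulated blank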
Target sequence (P51787 whole entry, looked up): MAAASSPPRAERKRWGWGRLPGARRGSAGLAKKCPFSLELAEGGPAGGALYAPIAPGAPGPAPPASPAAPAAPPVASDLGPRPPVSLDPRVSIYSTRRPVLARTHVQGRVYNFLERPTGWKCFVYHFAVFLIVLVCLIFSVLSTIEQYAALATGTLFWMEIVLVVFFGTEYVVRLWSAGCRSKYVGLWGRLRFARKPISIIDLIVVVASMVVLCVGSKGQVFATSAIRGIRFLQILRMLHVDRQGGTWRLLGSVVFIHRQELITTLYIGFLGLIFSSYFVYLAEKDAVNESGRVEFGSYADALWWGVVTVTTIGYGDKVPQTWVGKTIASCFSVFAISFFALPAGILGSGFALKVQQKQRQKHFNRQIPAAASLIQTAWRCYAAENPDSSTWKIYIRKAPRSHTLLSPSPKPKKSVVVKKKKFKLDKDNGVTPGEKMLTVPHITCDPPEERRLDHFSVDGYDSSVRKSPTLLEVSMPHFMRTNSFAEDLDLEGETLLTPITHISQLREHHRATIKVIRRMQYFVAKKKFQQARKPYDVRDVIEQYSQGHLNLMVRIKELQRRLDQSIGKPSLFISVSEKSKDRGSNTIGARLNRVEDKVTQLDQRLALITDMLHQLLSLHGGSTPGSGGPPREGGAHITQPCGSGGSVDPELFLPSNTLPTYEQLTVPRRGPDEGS
KCNQ2 pot confirm = confirmation of rat KCNQ2 potassium channel potentiators. shares compounds with KCNQ2 pot. CHO-KCNQ2 cells, FluxOR thallium flux fluorescence. AID 2287. potentiation, less the hit threshold, % at 10 µM. hit rate 68% among 1,200;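 active = fluorescence ratio rising 3 SD or more over the vehicle control mean in both replicates, plus primary screen hit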;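 also: peak minus minimum thallium fluorescence divided by baseline after K/Tl stimulus; 0% = vehicle mean plus 3 SD and 100% = vehicle minus unstimulated blank difference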
Kir21 spec = tests whether KCNQ2 potentiators also affect mouse Kir2.1. shares compounds with KCNQ2 pot. activity over 3SD threshold, % at 10 µM. HEK293 Kir2.1, FluxOR thallium flux fluorescence. hit rate 2% among 1,200. AID 2345;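 active = fluorescence ratio rise of at least 3 SD above the vehicle-control mean, seen in both replicates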;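 also: 0% = vehicle mean plus 3 SD and 100% = vehicle minus no-stimulus blank window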
KCNQ2 W236L pot = KCNQ2 potentiators acting on retigabine-insensitive rat KCNQ2 W236L mutant; shares compounds with KCNQ2 pot; CHO KCNQ2-W236L, automated patch clamp current; hit rate 10% among 940; AID 2558; current increase over 3SD of negative controls (%), stronger effect = higher value, % at 25 µM;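 active = current increase at least 3 SD of the untreated controls above them in both duplicate recordings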
* hit, by the source's call; i = inactive; · = no result shown. The list is not random: actives were taken first. Their share in the collection is about 1.6%.

SMILES	KCNQ2 block	KCNQ2 pot	Kir21 confirm	HEK293 Tl flux	others
Cc1ccc(Cl)cc1NC(=O)c1cc(NC(=O)C2CCCCC2C(=O)O)ccc1N1CCOCC1 (stereo not given)	i	·	·	·
Cc1ccc(OCC(=O)NC2CCCCCC2)cc1C	i	6.52*	i	i	CHO-K1 ctr=-3.4;KCNQ1 pot spec=-16.0;KCNQ2 pot confirm=2.0*;Kir21 spec=-41.9;KCNQ2 W236L pot=i
CCOC(=O)c1c(-c2cccs2)csc1NC(=O)CC(C)C	i	·	·	·
C=C(C)COc1ccc(-c2nc(N)nc(C)c2-c2ccc(OC)cc2)c(O)c1	i	·	·	·
COc1ccc(C(=O)NCc2nnc(SCC(=O)N3CCc4ccccc43)n2CCc2ccccc2)cc1	i	·	·	·
COc1cc(CNCCO)cc(Cl)c1OCc1ccccc1Cl	i	·	·	·
COc1cc(OC)c(OC)cc1CNCCNC(=O)c1ccco1	i	·	·	·
CC1CCN(S(=O)(=O)c2cc(C(=O)N3CCN(c4ncccn4)CC3)ccc2Br)CC1	i	·	·	·
Cc1ccc(CNC(=O)c2ccc(Cn3nc(C)c(Cl)c3C)o2)cc1	i	·	48.5%*	i
CCc1ccc(NC(=O)c2ccc(F)c(S(=O)(=O)N(CC)c3ccccc3)c2)cc1	i	·	·	·
NC(=O)c1nsc(C(=O)N(CC(=O)NC2CCCCC2)Cc2ccc(F)cc2)c1N	i	0.03	·	·
CCC(=O)N1CCN(c2cc(N3CCN(C)CC3)c(F)cc2[N+](=O)[O-])CC1	i	0.22	·	·
Cc1ccc(CNC(=O)c2cc(=O)c3ccccc3o2)cc1	i	0.3	·	·
O=C(CC12CC3CC(CC(C3)C1)C2)Nc1c(F)cccc1F	i	9.96*	i	i	CHO-K1 ctr=-6.5;KCNQ1 pot spec=-25.2;KCNQ2 pot confirm=33.1*;Kir21 spec=-25.9;KCNQ2 W236L pot=i
COc1ccc(/C=N/Nc2cc(C)nc3ccccc23)cc1	i	·	35.0%*	i
CC(C)NC(=O)C1(c2ccccc2)CC1(Cl)Cl (stereo not given)	i	1.01	·	·
COc1ccc(NC(=O)CSCC(=O)Nc2ccccc2N2CCCCC2)cc1	i	6.74*	·	·	CHO-K1 ctr=18.7*;KCNQ1 pot spec=59.6*;KCNQ2 pot confirm=-21.9;Kir21 spec=-65.2
Cc1cc(C)cc(NC(=O)CSc2nc(=O)n(CCCN3CCOCC3)c3c2CCCC3)c1	i	·	·	·
CC1(C)CC(=O)C(C(C2=C(O)CC(C)(C)CC2=O)c2ccco2)C(=O)C1 (stereo not given)	i	5.4*	i	i	CHO-K1 ctr=134.6*;KCNQ1 pot spec=-10.2;KCNQ2 pot confirm=42.4*;Kir21 spec=-44.2;KCNQ2 W236L pot=i
O=C(CSc1nc(-c2ccccc2)c(-c2ccccc2)o1)NCCCO	i	1.51	·	·
O=C(c1cccc(Cl)c1)C1CCCN(S(=O)(=O)c2ccccc2)C1 (stereo not given)	i	·	·	·
CC(C)CCn1c(Sc2nc3ccccc3o2)nc2c1c(=O)[nH]c(=O)n2C	i	0.17	·	·
Oc1c(Cl)cc(Cl)cc1Sc1cc(Cl)cc(Cl)c1O	i	44.7*	i	375.0%*	CHO-K1 ctr=47.1*;KCNQ1 pot spec=-3.1;KCNQ2 pot confirm=222.7*;Kir21 spec=-29.6;KCNQ2 W236L pot=i
Cc1ccccc1NC(=S)NC(=O)COc1ccccc1C	i	1.86	·	·
CC(=O)c1ccccc1N(C(=O)c1ccco1)C(C(=O)NC1CCCC1)c1ccc(C)cc1 (stereo not given)	i	0.1	·	·
SMILES	KCNQ2 block	KCNQ2 pot	Kir21 confirm	HEK293 Tl flux	others
Brc1nnc2n1-c1ccccc1Sc1ccccc1-2	i	1.93	27.5%*	65.5%*
COc1cc(C(C2=C(O)CC(C)(C)CC2=O)C2C(=O)CC(C)(C)CC2=O)cc(OC)c1OC (stereo not given)	i	·	·	·
COCc1ccc(C(=O)N(C)C2CCCN(Cc3ccccc3F)C2)o1 (stereo not given)	i	2.16	·	·
Cc1ccc(COc2cccc3c2CCN(Cc2ccc(F)cc2)C3=O)cc1	i	·	·	·
CC(CCc1ccccc1)NC(=O)CN1CCSc2ccccc21 (stereo not given)	i	·	·	·
O=C(O)CC/C(=N/NC(=O)CNC(=O)c1ccc2c(c1)OCCO2)c1ccccc1	i	0.39	·	·
O=c1c2c(-c3cccs3)csc2[nH]c(=S)n1-c1ccccc1	i	1.28	·	·
NC1=NC[C@H](Cc2ccccc2)N1CCCCC1CCCCC1	i	·	32.0%*	i
COC(=O)/C(C#N)=C/c1c(-c2ccccc2)nc2n1CCS2	i	·	·	·
O=S(=O)(NCc1ccccc1)c1ccc(Br)s1	i	·	·	·
c1ccc(Sc2ncccn2)nc1	i	0.46	·	·
O=C(CSc1c2c(nc3cc(Cl)ccc13)CCCC2)NCc1ccco1	i	·	57.0%*	i
Cc1ccc(S(=O)(=O)Cc2ccc(C(=O)N3CCN(c4cc(C)ccc4C)CC3)o2)cc1	i	0.55	·	·
C=C(C)Cn1c(SCC#N)nc2ccccc2c1=O	i	0.48	·	·
CCn1c2ccccc2c2cc(NC(=O)CNCC3CCCO3)ccc21 (stereo not given)	i	1.85	48.0%*	i
COc1ccc(CNCc2cccc(Oc3ccccc3)c2)cc1	i	2.1	10.0%*	i
CCC1CCCCN1C(=S)NC(=O)c1cccc([N+](=O)[O-])c1 (stereo not given)	i	4.1	i	347.5%*
Cc1cccc(NC(=O)C2CC3CCC2C3)c1C (stereo not given)	i	6.93*	i	i	CHO-K1 ctr=-22.8;KCNQ1 pot spec=-14.3;KCNQ2 pot confirm=13.5*;Kir21 spec=-28.7;KCNQ2 W236L pot=i
CCCCn1c(-c2ccccc2)cnc1SCC(=O)NCCc1ccc(OC)c(OC)c1	i	·	56.0%*	i
O=S1(=O)C[C@H]2NC(=S)N(c3ccccc3)[C@H]2C1	i	·	·	·
Oc1c(Br)cc(Br)cc1C=Nc1ccc2[nH]ncc2c1	i	14.1*	i	i	CHO-K1 ctr=11.3*;KCNQ1 pot spec=-21.6;KCNQ2 pot confirm=19.7*;Kir21 spec=-33.5;KCNQ2 W236L pot=10.3%*
CC(C)c1nc(CNC(=O)CCc2nnc(-c3ccsc3)o2)cs1	i	1.4	·	·
O=C(c1cc(-c2ccccc2)nc2ccccc12)N1CCOCC1	i	·	·	·
CSc1ccccc1NC(=O)CO/N=C(\C)c1cc2ccccc2o1	i	·	·	·
O=C(O)CN1C(=O)/C(=C2\C(=O)N(Cc3ccccc3Cl)c3ccccc32)SC1=S	i	6.15*	i	i	CHO-K1 ctr=-10.9;KCNQ1 pot spec=-11.0;KCNQ2 pot confirm=-21.1;Kir21 spec=-42.2
Cc1ccc(N2CC(C(=O)O)CC2=O)cc1 (stereo not given)	i	0.02	·	·
CCOC(=O)c1c(CSc2ccc(CC)cc2)oc2ccc(O)c(CN(C)C)c12	-5.81*	-5.81	16.5%*	i
O=C(NNC(=O)c1cc2ccccc2cc1O)c1cccs1	i	1.25	·	·
Cc1c(NS(=O)(=O)c2cc(C(=O)NCC3CCCO3)cc(Cl)c2Cl)c(=O)n(-c2ccccc2)n1C (stereo not given)	i	·	·	·
